# From the supplement of paper PMC10477191
# ± gives the standard deviation of the averaged measurements.
# How the values were obtained:
# Experiment in all cases: odor-evoked OSN spike response (post minus pre-stimulus); higher = stronger neuronal excitation
# Conditions in all cases: odor dilution: 10^-4
# [1] = tested on: Drosophila ezoana antennal basiconic sensillum ab1
# Procedure, shortened: (§1)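 The response is the change in spike frequency between pre-stimulus and post-stimulus windows, averaged over replicate sensilla. Both windows lasted 1 second, and spikes were counted with Auto Spike software. Single sensillum recordings used a tungsten electrode at the base of antennal basiconic sensilla on restrained adult flies, with up to 3 sensilla per fly, and odorant at 10^−4 in mineral oil or DMSO (10 µl on filter paper) was delivered as a 500 ms pulse into a charcoal-filtered, humidified 1.5 l min^−1 air stream.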
# [2] = tested on: Drosophila ezoana antennal basiconic sensillum ab3
# Procedure, shortened: as §1
# [3] = tested on: Drosophila virilis antennal basiconic sensillum AB2
# Procedure, shortened: as §1
structure (smiles),measurement,setting,value
CC(C)=O [acetone],odor-evoked OSN spike response,[1],67.1 ± 24 spikes/s
same,odor-evoked OSN spike response,[2],63.3 ± 28 spikes/s
same,odor-evoked OSN spike response,[3],53.7 ± 24 spikes/s
